Compound activity: PubChem BioAssay, National Center for Advancing Translational Sciences (NCATS)
HP1b binding inh: inhibitors of HP1-beta chromodomain binding to methylated histone tails. AlphaScreen HP1-beta / biotin-H3K9me3 peptide binding. Potency, µM (top dose mostly 114 µM), for the others: at the highest dose activity change, negative = inhibition, most hits filed as inhibitors. 390,000 tested, 0.56% active; note: nearly all actives have a fitted effect of over 70% in size
Target sequence (P83916 whole entry, looked up): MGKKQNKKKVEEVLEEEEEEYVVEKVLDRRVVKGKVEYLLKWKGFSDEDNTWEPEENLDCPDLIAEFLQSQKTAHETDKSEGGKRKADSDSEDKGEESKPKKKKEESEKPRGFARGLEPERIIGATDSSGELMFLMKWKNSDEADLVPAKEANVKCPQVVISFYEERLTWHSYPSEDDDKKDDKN
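AlphaScreen: HP1-beta (50 nM) preformed 30 min with biotin-H3(1-18)K9me3 peptide (50 nM) in PBS pH 7.4, 0.01% Tween-20. Compound added for 30 min at RT, then streptavidin donor/nickel chelate acceptor beads (10 ug/mL) for 30 min.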
PLK1 PBD inh: blocks phosphopeptide binding to human PLK1 polo-box domain | Plk1 PBD binding of FITC phosphopeptide, fluorescence polarization | Potency, µM, inactives show max response, negative = inhibition, usual class: inhibitors | 360,000 tested, 2.8% active; note: series mostly up to about 57 µM; % is set by controls: 0 for no effect and ±100 for the full control effect; nearly all actives have a fitted effect of over 65% in size
VDR inh: blocks the human vitamin D receptor. P11473. VDR-SRC2-3 peptide fluorescence polarization, 2 h. Potency, µM, for inactives: max response, negative = inhibition, usual class: inhibitors. 400,000 tested, 0.93% active; note: % is set by controls: 0 for no effect and ±100 for the full control effect
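Compounds are added to VDR with labelled SRC2-3 coactivator peptide and held 2 h at room temperature. Inhibition of the VDR–peptide interaction is then read as a change in fluorescence polarization.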
G9a inh: blocks human histone lysine methyltransferase G9a; 350,000 tested, 8.8% active; G9a H3K9 monomethylation, AlphaScreen, 2 h; AID 504332; Q96KQ7; Potency, µM (series often up to 102 µM), for the others: at the highest dose activity, negative = inhibition, hits mostly inhibitors; note: % is set by controls: 0 for no effect and ±100 for the full control effect; nearly all actives have a fitted effect of over 75% in size
Target sequence (Q96KQ7 913-1193 limits assumed): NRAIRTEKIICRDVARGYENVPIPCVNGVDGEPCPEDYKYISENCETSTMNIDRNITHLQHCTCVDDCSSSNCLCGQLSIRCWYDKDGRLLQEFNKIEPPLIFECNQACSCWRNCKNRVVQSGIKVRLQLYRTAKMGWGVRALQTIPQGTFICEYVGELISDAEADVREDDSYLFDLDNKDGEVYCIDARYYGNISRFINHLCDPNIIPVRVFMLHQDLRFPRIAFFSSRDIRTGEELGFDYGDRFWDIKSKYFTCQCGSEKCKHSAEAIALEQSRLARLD
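AlphaScreen read-out: biotin-H3K9 peptide (500 nM) methylation by 20 nM enzyme with 20 uM SAM, 2 h at room temperature after 15 min compound preincubation; anti-monomethyl H3K9 antibody plus donor/acceptor beads, 10 min dark.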
JMJD2A Tudor inh: inhibitors of human JMJD2A Tudor domain; O75164; AlphaScreen JMJD2A-Tudor / H3K4me3 peptide binding; Potency, µM (highest dose often 114 µM), inactives show at the top dose activity change, negative = inhibition, actives largely listed as inhibitors; 390,000 tested, 4.4% active; AID 504339; note: % is set by controls: 0 for no effect and ±100 for the full control effect; nearly all actives have a fitted effect of over 50% in size
BAZ2B block: inhibitors of human BAZ2B bromodomain. 360,000 tested, 4.4% active. Potency, µM (titrated, usually from 114 µM), inactives show top-dose activity change, negative = inhibition, hits mostly inhibitors. AlphaScreen BAZ2B-H3K14Ac peptide displacement; note: % is set by controls: 0 for no effect and ±100 for the full control effect; nearly all actives have a fitted effect of over 60% in size
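Multi-concentration screen (max 110 uM) measuring displacement of acetylated histone H3 peptide from BAZ2B by AlphaScreen, using 50 nM protein, 50 nM peptide and 10 ug/mL streptavidin donor plus Ni-chelate acceptor beads.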
* hit, by the source's call; ? = inconclusive; / = not tested or not shown; [ ] = remark or other dose. In the library only some 11% were active in any assay of this set; here they are far more common. Calls come from the whole dose curve; as a rule, active = well fitted curve in the direction sought with a large enough effect; inconclusive = small, poorly fitted or top-dose-only effect, or another doubt; inactive = no such curve, though single readings can be large; an effect the other way counts as inactive or inconclusive. Potency is the fitted concentration of half-maximal effect.

SMILES	HP1b binding inh	PLK1 PBD inh	VDR inh	G9a inh	JMJD2A Tudor inh	BAZ2B block
CN1C(=O)N(C)C2=NNC=NC2(O)C1=O (stereo not given)	/	/	-16%	/	/	/
CN(Cc1ccccc1F)c1nc(-c2cccnc2)nc2ccccc12	75%	-3%	-14%	-29%	-2%	2%
CC1=CC(C)(C)N(S(=O)(=O)c2ccc(C)cc2)c2ccc(C)cc21	69%	-3%	-13%	34%	15%	12%
COc1cc(C2c3c([nH]c(=O)[nH]c3=O)Nc3ccc4ccccc4c32)cc(OC)c1OC (stereo not given)	71µM*	?	3%	?	?	56µM*
COc1ccc(C(=O)NNC2=NCCCCC2)cc1	0%	-9%	-4%	32µM*	-21%	-36%
COc1ccccc1N1C(=O)CC(Sc2n[nH]c(-c3cccc(C)c3)n2)C1=O (stereo not given)	?	13µM*	-12%	1µM*	2.8µM*	-30%
Cc1ccc(NC(=O)c2ccc(Cl)c(S(=O)(=O)Nc3c(C)n(C)n(-c4ccccc4)c3=O)c2)cc1Cl	9%	-6%	18%	?	-26%	?
COc1cccc2c1nc(C)c1cc(C)oc12	25%	-4%	7%	9%[59 µM]	-19%	5%
Cc1ccc(NC(=S)Nc2ccc(F)cc2)cc1C	27%	-6%	-4%	0%	-24%	-22%
CCOC(=O)c1sc(NC(=O)Nc2ccc(Cl)cc2)nc1C	10%	-10%	4%	-13%[59 µM]	-13%	44%[57.1 µM]
COC(=O)C1=C(C)Nc2ccc(C)cc2S1	?	?	71µM*	40µM*	79µM*	40µM*
CCCOc1ccc(/C=C/c2[nH]c(=O)[nH]c(=O)c2[N+](=O)[O-])cc1OCC	3%	-1%	-13%	-1%[12.7 µM]	?	-1%
CCOc1ccc(NCc2cc3c(C(C)(C)C)nn(-c4ccccc4)c3[nH]c2=O)cc1	?	-7%	16%	40µM*	50µM*	22µM*
CN1/C(=C/C2CC(=O)N(c3ccc([N+](=O)[O-])cc3)C2=O)C(C)(C)c2ccccc21 (stereo not given)	-3%	-9%	-18%	?	?	?
COc1ccc(C2c3[nH]c4ccccc4c3CCN2Cc2ccoc2)c(F)c1 (stereo not given)	-12%	2%	-13%	45µM*	?	?
O=S(=O)(c1cccc2nsnc12)N1CCN(C/C=C\c2ccccc2)CC1	-19%	-5%	15%	50µM*	?	?
O=S(=O)(Nc1ccc(N2CCOCC2)cc1)c1ccccc1	14%	-9%	4%	?	-5%	6%
O=C(CC1C(=O)NCCN1Cc1ccc(F)cc1)NC1CCCCCCC1 (stereo not given)	35%	-11%	-14%	50µM*	9%	-23%
Cc1ncoc1C(=O)N1CCCC(C(=O)c2ccc(C(F)(F)F)cc2)C1 (stereo not given)	-31%	-20%	-8%	25µM*	-24%	-22%
CCCS(=O)(=O)N1CC(=O)N(c2cccc(F)c2)C(C)(C(=O)NC2CCCCCC2)C1 (stereo not given)	36%	/	5%	7%[59 µM]	-6%	2%
O=C(O)C1CCCCC1C(=O)Nc1cccc(Br)c1 (stereo not given)	25µM*	-20%	-9%	16%[2.33 µM]	25µM*	?
C[C@H]1CN([C@@H](C)CO)C(=O)CCCn2cc(nn2)CO[C@@H]1CN(C)C(=O)Nc1ccccc1F	/	-20%	/	/	/	/
COc1ccc(CC(=O)OCC(=O)Nc2cc(Cl)ccc2C)cc1	43%	-6%	8%	/	10%	/
CCCCCCNC(=O)N[C@@H](C(=O)NCCC[C@H]1CN2C(=NC[C@@H]2Cc2ccccc2)N1CCc1cccc(OC)c1)C(C)C	?	1.5µM*	?	?	5µM*	25µM*
Cc1cccc(Cn2c(SCc3ccc(C(=O)NCc4ccccc4)cc3)nc3cccnc32)c1	39%	/	19%	-24%[59 µM]	-7%	4%
SMILES	HP1b binding inh	PLK1 PBD inh	VDR inh	G9a inh	JMJD2A Tudor inh	BAZ2B block
COc1cc(NCCCCCCN)c2ncccc2c1OC	?	?	-16%	/	56µM*	/
CCN(CC)CCCN1C(=O)c2oc3ccccc3c(=O)c2C1c1cccnc1 (stereo not given)	14%	-5%	7%	50µM*	?	-1%
CCOc1ccc(NC(=O)CN(C)C(=O)c2ccc(-c3ccc(C(C)=O)cc3)o2)cc1OCC	16%	0%	11%	-9%[0.501 µM]	-17%	-28%
O=C(c1cc(Br)ccc1O)N(Cc1ccco1)Cc1cccs1	-3%[57 µM]	/	?	/	-28%[57.1 µM]	/
COc1ccc(C2C=C(c3ccc(F)cc3)NC(=S)N2)cc1OC (stereo not given)	?	-21%	-5%	45µM*	-30%	?
CCN(CC)CCN1C(=O)c2oc3ccccc3c(=O)c2C1c1ccc(F)cc1 (stereo not given)	19%	-7%	1%	-42%[12.7 µM]	-4%	2%
CC(=O)N/N=C/c1c(C)[nH]n(-c2ccccc2)c1=O	24%	-17%	-25%	-3%	50µM*	79µM*
CN1CCN(C(=O)CSc2nnc(COc3ccccc3)o2)CC1	15%	?	1%	40µM*	-6%	-2%
Cc1ccoc1C(=O)NCCNC(=O)c1occc1C	18%	-1%	15%	-12%	-18%	11%
CCOc1ccccc1OCCC(=O)OCC(=O)Nc1c(C)nn(-c2ccccc2)c1C	29%	-9%	?	56µM*	-12%	7%
COCCCN=C1NN=C(c2cc(C)n(-c3ccccc3F)c2C)CS1	-4%	?	-4%	50µM*	?	71µM*
CC1CCC(NC(=O)CCC(=O)N2CC(C)Oc3ccccc32)CC1 (stereo not given)	12%	-26%	-22%	-4%	-18%	-2%
COc1cccc(NC(=O)c2sc3nc(C)c(C(=O)Nc4ccc(C)cc4C)c(-c4ccc(C)o4)c3c2N)c1	17%	/	-3%	13%[59 µM]	-16%	-14%
C=C(C)C1CC=C(CN2CC(C)OC(C)C2)CC1 (stereo not given)	?	0%	12%	7.9µM*	4µM*	?
CCCCNC(=S)Nc1ccccc1Cc1ccccc1	13%	-17%	-10%	0%	-25%	50µM*
Fc1ccc(F)c(C2=NNC(=Nc3ccccc3F)SC2)c1	-7%	-23%	-26%	10%[59 µM]	-34%	-31%
O=S(=O)(Nc1ccc2c(c1)nc1n2CCN(Cc2ccccc2)C1)c1ccc(F)cc1	48%	-17%	0%	?	89µM*	-32%
CCSc1ccc2c(c1)N(CCCN1CCN(C)CC1)c1ccccc1S2	?	-7%	-15%	14µM*	40µM*	35µM*
COc1ccc(NC(=O)N2CCCC(C(=O)NCc3ccccc3F)C2)cc1 (stereo not given)	-21%	-8%	-8%	17%	-18%	8%
O=C(c1cc(-c2ccc(Br)cc2)on1)N1CCc2ccccc2C1	8%	34µM*	?	-2%	50µM*	2%
COc1ccccc1N1CCN(CCCCN2C(=O)C3CCCCN3C2=O)CC1 (stereo not given)	-4%	8.4µM*	?	22%[0.501 µM]	?	5%
